Consider twelve compounds from PubChem BioAssay (NCATS).

The target of assay [1] is Glucocorticoid receptor (Homo sapiens) (UniProt P04150). In words: GR-GFP Redistribution (AID 450;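 active means compounds whose dose series gives a full or clear partial fitted curve of increased nuclear translocation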; further: potency means the concentration at half of the fitted maximal effect). The following applies: U2OS GR-GFP nuclear translocation, laser cytometry, 2 h.
The target is the same in assay [2]. Description: GR-EFC Redistribution (AID 451; calls by dose curve; further: potency means the concentration at half of the fitted maximal effect). The settings on record: CHO-K1 GR-EFC translocation, beta-gal luminescence, 2 h. Put shortly: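 CHO-K1 cells expressing nuclear EA and GR-ED fragments of b-gal; compounds titrated up to 46 uM final, 2 h at 37 C. GR nuclear translocation read as complemented b-gal luminescence after 1 h RT detection.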
For assay [3], the target named is 3',5'-cyclic-AMP phosphodiesterase 4B (Homo sapiens) (UniProt Q07343). Description: qHTS Assay for Inhibitors of PDE-IV (AID 607; active means well fitted activation curve with a large enough effect in the main read-out, with a control signal flat, not every such curve was filed as active; further: % of control where 0% means no effect). The gist of the method:
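HEK293 ACTOne cells with CNG channel (1000/well), endogenous PDE4; membrane potential dye, compounds up to 22.9 uM final. Fluorescence Ex 535/Em 590; RO 20-1724 (100 uM final) as reference.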

Assay [4] concerns the target DNA dC->dU-editing enzyme APOBEC-3G (Homo sapiens) (UniProt Q9HC16). Description: qHTS for inhibitors of Vif-A3G interactions: Validation (AID 588379). Further: 0% is about no effect. Put shortly: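 Yellow fluorescence (Ex 488, Em 500-530) of Vif-coexpressing HeLa A3G-eYFP cells, scanned by Acumen cytometer, reports blocked A3G degradation. Cells plated at 700/well overnight at 37 deg C before compound addition, then a further overnight compound incubation at 37 deg C.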
(In qHTS, concentration-response curves come from the screen itself.)

A further assay concerns the target Furin (Homo sapiens) (UniProt P09958). In words: Furin counterscreen qHTS for Zika virus inhibitors (AID 1347149). Further: nearly all actives have a fitted effect of over 70% in size. Further: potency means the concentration at half of the fitted maximal effect.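 On activity change, negative = inhibition: purified recombinant full-length human furin enzyme at 5 nM; fluorescence gain from furin cutting a BOC-RVRR-AMC peptide substrate over 15 min; top concentration of the series differs between compounds; plate controls were no-inhibitor control for no effect and no-enzyme control for full effect.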 Put shortly:
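Counterscreen measures cleavage of 2 microM BOC-RVRR-AMC, below its ~15 microM Km, by 5 nM full-length human furin at pH 7.0 after a 15-min compound preincubation. Inhibition derives from the 15-min fluorescence increase at 37C.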

For assay [5], the system named is Zika virus NS2B-NS3 protease (linked construct). In words: Confirmatory screen NINDS AMC qHTS for Zika virus inhibitors (AID 1347152). Further: nearly all actives have a fitted effect of over 70% in size. Further: potency means the concentration at half of the fitted maximal effect.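 On activity change, negative = inhibition: AMC fluorescence gain from cleaved Bz-Nle-KRR-AMC substrate over 15 min; top concentration of the series differs between compounds; 0% = no-inhibitor control and -100% = no-enzyme control.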 Put shortly: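 In this dose-response qHTS, AMC release from 10 microM Bz-Nle-KRR-AMC by 1 nM linked protease is measured over 15 minutes (about 20% conversion) at pH 8.0. Percent inhibition is fitted to a 4-parameter Hill curve.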

For assay [6], the system named is Zika virus NS2B-NS3 protease (unlinked complex). In words: Confirmatory screen GU AMC qHTS for Zika virus inhibitors (AID 1347153). Further: nearly all actives have a fitted effect of over 70% in size.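 On Potency: enzyme at 25 nM with substrate at 10 µM below its Km of 18.3 µM; potency means the concentration at half of the fitted maximal effect.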 Put shortly: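 Unlinked NS2B-NS3 complex (25 nM) in 10 mM Tris-HCl pH 8.0, 0.01% Tween 20 preincubated 15 min with compound, then 10 microM Bz-Nle-KRR-AMC (Km 18.3 µM). Fluorescence change over 15 min, normalized, Hill-fitted.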
The test system of assay [7] is Zika virus NS2B-NS3 protease. Description: Primary screen GU AMC qHTS for Zika virus inhibitors (AID 1347154). Further: potency means the concentration at half of the fitted maximal effect; nearly all actives have a fitted effect of over 70% in size. The gist of the method:
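Unlinked Zika NS2B hydrophilic domain–NS3 protease complex at 25 nM in 10 mM Tris-HCl pH 8.0, 0.01% Tween 20, with an AMC peptide substrate. Fluorescence change (340/450 nm) over 15 min at room temperature, normalized to controls, fitted to 4-parameter Hill.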

Assay [8] can be described thus: HepG2 cells viability qHTS for Zika virus inhibitors (AID 1347168). Further: on the % scale 0 is the no-effect control and ±100 the full control effect. The gist of the method:
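qHTS titration; 24-48 h compound exposure, 37 degrees C/5% CO2; DMEM, 4% FBS; CellTiter Glo ATP luminescence.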

A short description of assay [9]: Primary qHTS for small molecule stabilizers of the endoplasmic reticulum resident proteome: Secreted ER Calcium Modulated Protein (SERCaMP) assay (AID 1508630). Further: on the % scale 0 is the no-effect control and ±100 the full control effect. Put shortly: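 The SH-SY5Y reporter protocol was run at 3 concentrations up to 38.3 uM (primary) or 11 concentrations (follow-up): 16 h compound, 100 nM thapsigargin for 4 h, then extracellular luciferase luminescence.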

In assay [10] the target is Rap guanine nucleotide exchange factor 3 (Homo sapiens) (UniProt O95398). In words: Confirmatory qHTS for antagonist of cAMP-regulated guanine nucleotide exchange factor 3 (EPAC1) (AID 1645880). Further: potency means the concentration at half of the fitted maximal effect; nearly all actives have a fitted effect of over 55% in size. Put shortly: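 Released BODIPY-GDP fluoresces less than Rap1-bound BODIPY-GDP; the signal is followed at 480/540 nm at 5-min intervals over 30 min, after 5 min at room temperature. Reactions contain 100 nM EPAC1, 250 nM RAP1B-BODIPY-GDP and 50 uM GDP; results are normalized to ATA and DMSO.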
Sequence of Rap guanine nucleotide exchange factor 3 (Homo sapiens) (O95398 whole entry, looked up): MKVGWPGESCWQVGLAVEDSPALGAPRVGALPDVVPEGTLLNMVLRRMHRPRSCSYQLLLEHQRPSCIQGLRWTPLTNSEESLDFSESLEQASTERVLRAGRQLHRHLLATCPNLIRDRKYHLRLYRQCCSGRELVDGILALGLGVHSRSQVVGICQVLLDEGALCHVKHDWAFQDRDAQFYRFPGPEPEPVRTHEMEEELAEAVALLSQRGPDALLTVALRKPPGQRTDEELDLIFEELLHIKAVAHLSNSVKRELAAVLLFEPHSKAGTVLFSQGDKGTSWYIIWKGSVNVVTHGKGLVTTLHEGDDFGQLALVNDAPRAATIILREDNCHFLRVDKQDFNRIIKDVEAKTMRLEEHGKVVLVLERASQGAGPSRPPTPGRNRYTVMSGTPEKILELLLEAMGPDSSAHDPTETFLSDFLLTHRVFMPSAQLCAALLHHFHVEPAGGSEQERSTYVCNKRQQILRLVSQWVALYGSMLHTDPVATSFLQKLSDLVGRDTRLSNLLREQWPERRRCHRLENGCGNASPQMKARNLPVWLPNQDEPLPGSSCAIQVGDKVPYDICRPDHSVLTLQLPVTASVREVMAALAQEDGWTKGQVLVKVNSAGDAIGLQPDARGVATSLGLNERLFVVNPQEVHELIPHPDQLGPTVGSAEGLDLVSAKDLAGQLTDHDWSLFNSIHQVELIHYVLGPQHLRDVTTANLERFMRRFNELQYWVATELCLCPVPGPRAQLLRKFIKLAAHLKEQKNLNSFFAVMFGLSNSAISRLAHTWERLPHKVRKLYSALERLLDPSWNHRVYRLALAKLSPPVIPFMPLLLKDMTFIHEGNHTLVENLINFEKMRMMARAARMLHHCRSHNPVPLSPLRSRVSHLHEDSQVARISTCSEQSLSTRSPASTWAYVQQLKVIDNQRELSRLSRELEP

The target is the same in assay [11]. Description: Confirmatory qHTS for agonist of cAMP-regulated guanine nucleotide exchange factor 3 (EPAC1) (AID 1645881).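 Further: EPAC1 catalysed release of BODIPY-GDP from Rap1B seen as fluorescence loss; 100% = effect of cAMP agonist control; nearly all actives have a fitted effect of over 75% in size.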
Assay [12] deals with Rap guanine nucleotide exchange factor 4 (Homo sapiens) (UniProt Q8WZA2). In words: Confirmatory qHTS for agonist of cAMP-regulated guanine nucleotide exchange factor 4 (EPAC2) (AID 1645884).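 Further: nucleotide exchange releases bodipy-GDP from Rap1 and this lowers its fluorescence; on the % scale 0 is the no-effect control and ±100 the full control effect; nearly all actives have a fitted effect of over 65% in size.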
Sequence of Rap guanine nucleotide exchange factor 4 (Homo sapiens) (Q8WZA2 whole entry, looked up): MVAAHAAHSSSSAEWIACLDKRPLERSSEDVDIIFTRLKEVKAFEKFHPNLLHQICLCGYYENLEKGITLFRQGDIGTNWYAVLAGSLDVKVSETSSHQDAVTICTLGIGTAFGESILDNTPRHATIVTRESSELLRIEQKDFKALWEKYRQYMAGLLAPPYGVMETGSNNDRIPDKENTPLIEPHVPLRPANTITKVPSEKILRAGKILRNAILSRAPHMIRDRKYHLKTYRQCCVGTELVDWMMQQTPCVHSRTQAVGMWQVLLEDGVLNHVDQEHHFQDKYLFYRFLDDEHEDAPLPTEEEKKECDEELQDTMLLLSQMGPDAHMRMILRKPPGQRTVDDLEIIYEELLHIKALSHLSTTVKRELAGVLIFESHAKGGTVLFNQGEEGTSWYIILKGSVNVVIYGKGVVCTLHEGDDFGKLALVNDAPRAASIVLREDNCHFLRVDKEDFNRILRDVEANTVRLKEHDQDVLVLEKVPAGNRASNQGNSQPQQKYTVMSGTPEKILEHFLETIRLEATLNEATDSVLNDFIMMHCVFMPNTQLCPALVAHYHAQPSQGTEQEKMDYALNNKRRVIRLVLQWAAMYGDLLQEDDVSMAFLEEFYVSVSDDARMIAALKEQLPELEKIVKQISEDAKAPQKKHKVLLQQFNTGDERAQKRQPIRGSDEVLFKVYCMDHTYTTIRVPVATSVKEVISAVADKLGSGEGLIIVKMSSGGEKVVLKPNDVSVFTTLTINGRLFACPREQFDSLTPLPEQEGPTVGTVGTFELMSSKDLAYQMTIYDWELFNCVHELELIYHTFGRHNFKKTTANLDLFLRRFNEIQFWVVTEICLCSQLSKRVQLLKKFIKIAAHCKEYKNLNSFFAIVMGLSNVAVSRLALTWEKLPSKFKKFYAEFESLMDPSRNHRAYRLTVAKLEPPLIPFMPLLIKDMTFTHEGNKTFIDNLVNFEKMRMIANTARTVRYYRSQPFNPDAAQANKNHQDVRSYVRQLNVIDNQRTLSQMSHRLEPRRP
For assay [13] the target is unchanged. In words: Confirmatory qHTS for antagonist of cAMP-regulated guanine nucleotide exchange factor 4 (EPAC2) (AID 1645885). Further: potency means the concentration at half of the fitted maximal effect; nearly all actives have a fitted effect of over 25% in size.
Assay [14] deals with Cytochrome P450 3A4 (Homo sapiens) (UniProt P08684). Description: qHTS Assay for Inhibitors and Substrates of Cytochrome P450 3A4 (AID 884). Further: on the % scale 0 is the no-effect control and ±100 the full control effect; nearly all actives have a fitted effect of over 50% in size. Put shortly: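 Luminescent readout of luciferin produced by CYP3A4 (20 nM) dealkylation of Luciferin-PPXE, 25 uM (its KM). NADPH-driven reaction ran 60 min at RT after 10 min compound preincubation; data scaled to 57 uM ketoconazole as 100% inhibition.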
Sequence of Cytochrome P450 3A4 (Homo sapiens) (P08684 whole entry, looked up): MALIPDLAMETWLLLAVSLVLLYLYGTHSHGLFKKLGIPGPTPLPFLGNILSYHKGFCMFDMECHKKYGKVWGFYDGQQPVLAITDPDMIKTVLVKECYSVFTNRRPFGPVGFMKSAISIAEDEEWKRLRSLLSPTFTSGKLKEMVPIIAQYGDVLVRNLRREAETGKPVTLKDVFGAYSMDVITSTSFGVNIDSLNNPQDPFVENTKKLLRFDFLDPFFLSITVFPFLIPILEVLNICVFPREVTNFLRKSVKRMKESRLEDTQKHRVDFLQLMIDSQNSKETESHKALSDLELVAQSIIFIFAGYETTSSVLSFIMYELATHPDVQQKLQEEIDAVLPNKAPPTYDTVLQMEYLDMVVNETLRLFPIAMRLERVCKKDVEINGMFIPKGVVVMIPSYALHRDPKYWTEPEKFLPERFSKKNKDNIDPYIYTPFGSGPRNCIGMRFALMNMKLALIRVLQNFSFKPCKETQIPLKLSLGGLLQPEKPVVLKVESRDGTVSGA

Assay [15] is described as follows: Confirmation and Secondary Assay for Modulators of Hemoglobin Beta Chain Splicing at IVS2 654 locus (AID 910).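 Further: HeLa cells stably carrying EGFP split by mutant beta-globin IVS2-654 intron; % of control where 0% means no effect.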 The gist of the method: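 HeLa cells stably expressing EGFP interrupted by β-globin IVS2-654 intron, seeded overnight in Opti-MEM/2% FCS, then treated 2 days at 37 °C. Restored splicing read as total peak GFP intensity per well by laser scanning cytometry (488 nm excitation, 500–520 nm emission); 500 nM antisense PNA as control.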

A short description of assay [16]: Confirmation and Secondary Assay for Modulators of Hemoglobin Beta Chain Splicing at IVS2 705 locus (AID 930).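 Further: HeLa cells stably expressing the EGFP-705 splicing reporter; % of control where 0% means no effect.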 Put shortly:
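HeLa cells stably carrying EGFP interrupted by mutant beta-globin IVS2-705 intron (CMV-driven) were seeded at 500 cells/well, treated next day with compound for 2 days at 37C; corrected splicing restores EGFP, read as total peak GFP intensity per well.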

A short description of assay [17]: qHTS Assay for Lipid Storage Modulators (AID 1519; calls by dose curve; on activity change, negative = inhibition: on the % scale 0 is the no-effect control and ±100 the full control effect). The following applies: Drosophila S3 cells, BODIPY lipid droplet/cell ratio, laser cytometry, cells loaded with oleic acid. The gist of the method:
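Cells seeded at 5,000 per well were treated with compounds over a concentration series and loaded with oleic acid (400 uM, as added). Lipid droplet fluorescence (488 nm excitation, 500-530 nm channel) was read by laser-scanning cytometry and normalized to 20 uM Triacsin C.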

The nature of assay [18]: Tertiary RLuc qRT-PCR qHTS assay for Zika virus inhibitors (AID 1347169). Further: top concentration of the series differs between compounds; on the % scale 0 is the no-effect control and ±100 the full control effect; nearly all actives have a fitted effect of over 55% in size. The gist of the method:
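Orthogonal cell-based infection assay using recombinant ZIKV-RLuc (Cambodian) in Vero cells; compound added prior to virus at MOI 1-2. Incubation lasts 48-72 hrs at 37 degrees C before live-cell Renilla substrate is added and luminescence measured.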
Background: In qPCR the cycle at which signal appears reflects the starting amount.

For assay [19], the system named is Zika virus NS2B-NS3 protease (unlinked). In words: Optimization of GU AMC qHTS for Zika virus inhibitors: Unlinked NS2B-NS3 protease assay (AID 1347151). Further: potency means the concentration at half of the fitted maximal effect; nearly all actives have a fitted effect of over 80% in size. The gist of the method:
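Percent inhibition is derived from the 15-min change in AMC fluorescence, normalized against no-inhibitor and no-enzyme controls, then fitted to a 4-parameter Hill curve. Aprotinin was the intraplate control.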

The subject of assay [20] is Zika virus NS2B-NS3 protease (linked). Description: 384 well plate NINDS AMC confirmatory qHTS for Zika virus inhibitors (AID 1347163). Further: potency means the concentration at half of the fitted maximal effect; nearly all actives have a fitted effect of over 50% in size. Put shortly:
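Enzyme (5, 30 or 60 nM final) first met test compounds for ~15 min. The AMC-tagged peptide Ac-VKTGKR-AMC followed at 30 microM. Fluorescence was then recorded at 25 min and scaled against no-enzyme and no-inhibitor wells.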

For assay [21], the system named is Zika virus NS2B-NS3 protease (linked construct). In words: 384 well plate NINDS Rhodamine confirmatory qHTS for Zika virus inhibitors (AID 1347164). Further: nearly all actives have a fitted effect of over 65% in size. Further: potency means the concentration at half of the fitted maximal effect.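 On activity change, negative = inhibition: top concentration of the series differs between compounds; plate controls were no-inhibitor control for no effect and no-enzyme control for full effect.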 Put shortly: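 Compounds are incubated about 15 minutes with linked protease (5, 30 or 60 nM final). Rhodamine 110-tagged Ac-LKRR substrate (10 microM final) is added and fluorescence measured after 25 minutes.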

Inconclusive results are not listed. Activity calls are given as the source filed them. Unless noted, the call rests on the fitted dose curve; in most records, active means well fitted curve in the direction sought with a large enough effect; inconclusive means small, poorly fitted or top-dose-only effect, or another doubt; inactive means no such curve, though single readings can be large; an effect the other way counts as inactive or inconclusive.

Sequence of Furin (Homo sapiens) (P09958 whole entry, looked up): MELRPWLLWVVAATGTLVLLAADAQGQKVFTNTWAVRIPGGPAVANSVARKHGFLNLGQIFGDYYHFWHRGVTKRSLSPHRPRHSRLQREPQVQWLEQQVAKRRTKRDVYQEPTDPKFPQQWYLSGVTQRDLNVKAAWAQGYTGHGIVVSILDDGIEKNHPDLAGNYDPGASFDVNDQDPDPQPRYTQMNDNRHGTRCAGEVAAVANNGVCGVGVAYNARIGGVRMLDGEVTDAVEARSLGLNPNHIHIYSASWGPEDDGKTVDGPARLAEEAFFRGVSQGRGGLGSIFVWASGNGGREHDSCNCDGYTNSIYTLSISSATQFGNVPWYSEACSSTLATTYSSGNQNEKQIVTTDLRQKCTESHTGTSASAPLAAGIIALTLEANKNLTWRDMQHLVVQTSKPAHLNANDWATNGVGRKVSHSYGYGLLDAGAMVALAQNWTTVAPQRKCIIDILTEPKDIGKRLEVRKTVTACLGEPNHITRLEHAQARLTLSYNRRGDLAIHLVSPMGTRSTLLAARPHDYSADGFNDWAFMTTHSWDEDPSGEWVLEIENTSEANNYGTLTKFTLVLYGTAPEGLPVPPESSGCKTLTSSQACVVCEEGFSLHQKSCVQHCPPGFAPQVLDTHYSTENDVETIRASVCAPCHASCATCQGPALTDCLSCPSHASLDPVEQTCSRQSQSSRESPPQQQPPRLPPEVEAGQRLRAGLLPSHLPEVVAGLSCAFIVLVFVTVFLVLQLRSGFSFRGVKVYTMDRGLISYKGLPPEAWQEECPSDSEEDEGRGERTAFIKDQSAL
Sequence of Glucocorticoid receptor (Homo sapiens) (P04150 whole entry, looked up, the tested form may be a part): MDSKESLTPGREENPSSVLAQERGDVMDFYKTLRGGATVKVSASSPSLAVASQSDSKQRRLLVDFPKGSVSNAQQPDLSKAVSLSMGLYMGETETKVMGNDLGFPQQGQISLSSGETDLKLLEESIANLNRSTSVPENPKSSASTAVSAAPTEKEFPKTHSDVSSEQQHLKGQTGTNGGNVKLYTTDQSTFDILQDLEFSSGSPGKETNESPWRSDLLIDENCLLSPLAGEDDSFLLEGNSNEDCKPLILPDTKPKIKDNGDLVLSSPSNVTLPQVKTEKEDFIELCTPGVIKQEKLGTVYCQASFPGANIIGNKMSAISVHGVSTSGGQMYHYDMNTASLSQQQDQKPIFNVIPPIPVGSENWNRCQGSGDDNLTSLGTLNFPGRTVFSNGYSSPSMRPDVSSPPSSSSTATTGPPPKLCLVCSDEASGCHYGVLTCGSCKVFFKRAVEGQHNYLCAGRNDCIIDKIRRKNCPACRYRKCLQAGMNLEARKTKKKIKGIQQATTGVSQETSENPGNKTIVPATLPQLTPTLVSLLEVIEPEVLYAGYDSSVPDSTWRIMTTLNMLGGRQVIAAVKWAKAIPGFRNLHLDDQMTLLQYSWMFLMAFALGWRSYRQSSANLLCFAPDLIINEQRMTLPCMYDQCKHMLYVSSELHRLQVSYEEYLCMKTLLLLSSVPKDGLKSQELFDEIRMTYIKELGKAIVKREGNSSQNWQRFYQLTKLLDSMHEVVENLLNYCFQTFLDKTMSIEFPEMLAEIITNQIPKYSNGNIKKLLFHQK
Sequence of DNA dC->dU-editing enzyme APOBEC-3G (Homo sapiens) (Q9HC16 whole entry, looked up): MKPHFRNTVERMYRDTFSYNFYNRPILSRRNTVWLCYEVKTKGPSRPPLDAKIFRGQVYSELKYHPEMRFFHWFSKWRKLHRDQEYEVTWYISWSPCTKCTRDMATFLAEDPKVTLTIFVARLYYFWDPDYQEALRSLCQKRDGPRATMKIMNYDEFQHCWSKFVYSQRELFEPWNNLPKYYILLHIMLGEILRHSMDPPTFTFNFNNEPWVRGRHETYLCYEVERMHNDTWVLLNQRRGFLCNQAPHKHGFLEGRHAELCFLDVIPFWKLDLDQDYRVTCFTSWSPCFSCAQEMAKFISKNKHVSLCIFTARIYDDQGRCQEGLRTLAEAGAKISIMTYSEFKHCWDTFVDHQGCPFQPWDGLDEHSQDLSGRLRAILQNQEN

As to `CC1(COc2ccc(C[C@H]3SC(=O)NC3=O)cc2)CCCCC1`, the Potency was > 46 µM (inactive) in [1]; > 46 µM (inactive) in assay [2]; 19.2 µM (active) in assay [5]; 21.5 µM (active) in assay [6]; 11.9 µM (active) in [7]; 55.9 µM (active) in assay [10]. For the same compound, in [13], the Potency was 49.4 µM (active). In addition, the Potency result (in assay [3]; in assay [4]; with Furin (Homo sapiens); in [8]; in assay [9]) was “inactive” in each case. The compound was called inactive in assay [11] and in assay [12].

`O=C(Nc1ccc(Oc2ccccc2)cc1)O[C@@H]1CO[C@H]2[C@@H]1OC[C@@H]2NS(=O)(=O)c1ccc(Cl)cc1`: the Potency result (with Furin (Homo sapiens); in assay [5]; in assay [6]) was “inactive” each time.

`CC(C)C(NC(=O)C(CCCN=C(N)N)NC(=O)NC(Cc1ccccc1)C(=O)O)C(=O)NC(C=O)CCCN=C(N)N` (stereo not given): in the assay with Furin (Homo sapiens), the Potency is 11.2 µM (active).

`O=C1OC2(c3ccccc31)c1ccc3cc(O)ccc3c1Oc1c2ccc2cc(O)ccc12`: the Potency result with Furin (Homo sapiens) is “inactive”.

Consider `CN(Cc1cnc2nc(N)nc(N)c2n1)c1ccc(C(=O)NC(CCC(=O)O)C(=O)O)cc1` (stereo not given), for which the Potency result in assay [14], in [5], in assay [6], in assay [8], in assay [18] and in assay [9] was “inactive” each time. Further, the compound was called inactive in assay [15] and in assay [16]. For the same compound, the activity change, negative = inhibition in [17] (at 57.5 µM (top of the series)) is 6.64% (inactive). The max response in assay [17] (measured here: cell count channel max response) worked out at 7.14%; in [17] (measured here: lipid channel max response) it was 16%. In addition, the Potency with Furin (Homo sapiens) is 21.5 µM (active).

With `O=C(O)COc1ccc(-c2nccc3c2C(=O)N(Cc2cccc(C(F)(F)F)c2)CC(COc2cccnc2)O3)cc1` (stereo not given), the Potency entry (with Furin (Homo sapiens); in assay [5]; in assay [6]) was “inactive” in each case.

Take `COc1ccccc1N1CCN(CCn2c(=O)c3c(c4ccccc4n3C)n(C)c2=O)CC1`: the figures for the Potency (with Furin (Homo sapiens); in assay [5]; in assay [6]) were 24.1 µM (active), 27.1 µM (active) and 24.1 µM (active), respectively. Moreover, the Potency result in assay [8], in assay [18] and in assay [9] was “inactive” in each case.

Turning to `CN1CCN(C(=O)CCN2C(=O)/C(=C\c3ccccc3F)SC2=S)CC1`, the Potency result (with Furin (Homo sapiens); in assay [21]; in assay [8]; in assay [18]) was “inactive” in each case. Also, the values for the Potency in [19] and in assay [20] were 49.4 µM (active) and 251 µM (active), respectively.

As to `Cc1c(NS(=O)(=O)c2ccccc2)cc(C(C)C)c(O)c1S(=O)(=O)c1ccc(Cl)cc1`, the Potency result in the assay with Furin (Homo sapiens) is “inactive”.

As to `O=S(=O)(N[C@H]1CO[C@H]2[C@@H]1OC[C@@H]2Nc1nccc(-c2ccc3c(c2)OCO3)n1)c1ccc2ccccc2c1`, the Potency in the assay with Furin (Homo sapiens) is 55.5 µM (active).

As for `N#Cc1ccccc1S(=O)(=O)N[C@H]1CO[C@H]2[C@@H]1OC[C@H]2OC(=O)Nc1ccc(Oc2ccccc2)cc1`, the Potency entry (with Furin (Homo sapiens); in assay [5]; in [6]) was “inactive” throughout.

Turning to `O=C(O)COc1ccc(-c2nccc3c2C(=O)N(Cc2ccccc2)CC(COc2cccc(C(F)(F)F)c2)O3)cc1` (stereo not given), the Potency result with Furin (Homo sapiens) was “inactive”. Besides, the results for the Potency in [5], in assay [6] and in assay [21] were 55.5 µM (active), 44.1 µM (active) and 35.5 µM (active), respectively.
